Z-score and composite z-score data for 36 compounds are collected here from PubChem BioAssay.

Structures are written as SMILES. Activity calls are given as the source filed them.

Luciferin 4-monooxygenase (Photinus pyralis), sequence (P08659 whole entry, looked up): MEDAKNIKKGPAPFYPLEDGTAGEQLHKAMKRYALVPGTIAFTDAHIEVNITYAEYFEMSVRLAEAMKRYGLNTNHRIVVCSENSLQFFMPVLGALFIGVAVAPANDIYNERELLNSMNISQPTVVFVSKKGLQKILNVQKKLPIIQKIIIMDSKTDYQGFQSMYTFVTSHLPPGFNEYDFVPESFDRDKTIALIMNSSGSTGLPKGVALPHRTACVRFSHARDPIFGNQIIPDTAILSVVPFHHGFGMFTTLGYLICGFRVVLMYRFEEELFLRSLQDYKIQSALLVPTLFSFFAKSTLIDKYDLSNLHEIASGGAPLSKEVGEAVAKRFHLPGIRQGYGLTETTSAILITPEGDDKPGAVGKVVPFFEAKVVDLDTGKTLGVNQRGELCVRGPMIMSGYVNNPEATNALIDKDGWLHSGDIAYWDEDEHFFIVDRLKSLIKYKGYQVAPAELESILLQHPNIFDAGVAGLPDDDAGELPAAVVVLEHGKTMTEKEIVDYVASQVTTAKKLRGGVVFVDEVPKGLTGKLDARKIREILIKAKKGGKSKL

One assay addresses Luciferin 4-monooxygenase (Photinus pyralis) (UniProt P08659). As to the kind of experiment: firefly luciferase enzyme inhibitors, primary screen, biochemical, luminescence, purified enzyme, 2006 set (AID 1141).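 Further: cell-free assay with purified firefly luciferase at 100 ng per well in PBS; test concentration not given here.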 The following applies: SteadyGlo luminescence, 30 min, higher = more signal, called active from +8 up or from −8 down.
For `CCOC(=O)NN=C1C[C@@H](O)[C@@H](O)[C@@H]2[C@@H]3C(=O)N(Cc4ccc5c(c4)OCO5)C(=O)[C@@H]3CC[C@H]12`, the z-score was 1.12 (inactive). With `CCOC(=O)[C@H](CC(C)C)NC(=O)CCC1CC(OC(=O)NCc2cccc3ccccc23)CC2(CCCC(COC(=O)NCCC(C)C)O2)O1` (stereo partly specified), the z-score is -0.0038 (inactive). The same measure, in the same setting: the figure for `CC(C)=CCCC(C)=CCON=C1C[C@@H](O)[C@@H](O)[C@@H]2[C@@H]3C(=O)N(C[C@@H]4CCCO4)C(=O)[C@@H]3CC[C@H]12` is 0.217 (inactive); for `CC=CC1=C(CO)C(=O)[C@@H]2O[C@@H]2C1=O` it is -0.78 (inactive); for `CO[C@H]1COC(=O)CCC[C@@H](C)[C@H](OC)COC(=O)[C@@H](C)NC(=O)CC=C[C@@H]1C` it is 0.624 (inactive).

`COc1ccc(O[C@H]2C=C[C@@H](c3ccccc3)O[C@@H]2COC(=O)CCC(C)=NOC[C@@H](O)[C@H]2O[C@@H]3OC(C)(C)O[C@@H]3[C@H]2O)cc1`: the z-score was 0.302 (inactive).

With `O=C(NN=C1C[C@@H](O)[C@@H](O)[C@@H]2[C@@H]3C(=O)N(Cc4ccccc4)C(=O)[C@@H]3CC[C@@H]12)OCc1ccccc1`, the z-score was 0.472 (inactive). The same measure, in the same setting: the figure for `CCOC(=O)[C@H](CC(C)C)NC(=O)CCC1CC(OC(=O)NCc2cccc3ccccc23)CC2(CCCC(COC(=O)NCCc3ccc(Cl)cc3)O2)O1` (stereo partly specified) is 0.226 (inactive); for `CO[C@@H]1C=CCC(=O)N2CCC[C@H]2C(=O)OC[C@@H](C)C(=O)OC[C@H]1C` it is -1.1 (inactive); for `CC(C)CON=C1C[C@@H](O)[C@@H](O)[C@@H]2[C@@H]3C(=O)N(C4CCCCC4)C(=O)[C@@H]3CC[C@H]12` it is -0.266 (inactive).

Another assay relates to Wnt5a (protein binding on small-molecule microarray). The assay is described as follows: Wnt5a binders on small-molecule microarray, primary screen, biophysical, 635/667 nm fluorescence (AID 1142).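 Further: fluorescence read at 667 nm with signal to noise per printed feature.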 The following applies: 635 nm fluorescence, higher = more signal.
As for `CC(CCN1CCCc2nc(C)c(C)cc21)=NOC(C)CN1CCCCc2nc(C)c(C)cc21` (stereo unspecified), the composite z-score was 0.277.

The compound `CCN1C(=O)[C@@H]2[C@H]3C(=CC[C@@H]2C1=O)C1(OCCCO1)[C@H]1O[C@H]1[C@H]3O` showed a composite z-score of 0.36. As for `Cc1ccc(S(=O)(=O)N[C@@H]2COC(=O)[C@@H](C)COC(=O)CC=C[C@H]2C)cc1`, the composite z-score was -0.278. On the same count and under the same terms, the figure for `COC(=O)C1=C(C)N(Cc2ccccc2)[C@]23O[C@](C(=O)OC)(C(=O)N2[C@@H]1c1ccccc1)C(C(=O)OC)=C3C(=O)OC` is 0.256. The same measure, in the same setting: the figure for `CC(C)CON=C1C[C@@H](O)[C@@H](O)[C@@H]2[C@@H]3C(=O)N(c4ccc(F)cc4F)C(=O)[C@@H]3CC[C@H]12` is 0.0062; for `CCOC(=O)CCN1C(=O)[C@H]2[C@H]3[C@H](O)[C@H](O)CC(=NOCC(C)C)[C@H]3CC[C@H]2C1=O` it is 0.0106. Compound `CC(C)=CCCC(C)=CCON=C1C[C@@H](O)[C@@H](O)[C@@H]2[C@@H]3C(=O)N(C(C)(C)C)C(=O)[C@@H]3CC[C@H]12` gave a composite z-score of 0.158.

The compound `C[C@H]1CC[C@H]2C(=O)O[C@H](COc3ccc(C(C)(C)C)cc3)CN2[C@@H]1c1ccc(Br)cc1` gave a composite z-score of -0.185.

`COC(=O)CC=C[C@@H](C)[C@@H](C=NO[C@@H]1O[C@H](COC(C)=O)[C@@H](OC(C)=O)[C@H](OC(C)=O)[C@H]1OC(C)=O)NS(=O)(=O)c1ccc(C)cc1` showed a composite z-score of -0.0003.

`CCOC(=O)[C@H](CC(C)C)NC(=O)CCC1CC(OC(=O)NCc2cccc3ccccc23)CC2(CCCC(COC(=O)NCc3ccncc3)O2)O1` (stereo partly specified) displayed a composite z-score of -0.0656. Still for that read-out and setting: the figure for `CC(CCN1CCCc2nc(C)c(C)cc21)=NO[C@@H](C)c1cc(-c2c(C)cc(C)cc2C)no1` is 0.0353; for `O=C1[C@H]2[C@H]3[C@H](O)[C@H](O)CC(=NO[C@@H]4O[C@H](CO)[C@@H](O)[C@H](O)[C@H]4O)[C@H]3CC[C@H]2C(=O)N1c1cccc(Oc2ccccc2)c1` it is 0.162.

The compound `CCOC(=O)NN=C1C[C@@H](O)[C@@H](O)[C@@H]2[C@@H]3C(=O)N(c4ccc(F)cc4F)C(=O)[C@@H]3CC[C@@H]12` came in with a composite z-score of 0.0054. The same measure, in the same setting: the figure for `C[C@H]1CC[C@H]2C(=O)OC(CO)CN2[C@@H]1c1ccc(Br)cc1` (stereo partly specified) is 0.0096. As for `Cn1c(=O)n2n(c1=O)[C@H]1[C@H](O)[C@@H]3O[C@@H]3C(=NOCc3ccccc3)[C@H]1CC2`, the composite z-score is -0.279.

Regarding `O=c1n(-c2ccccc2)c(=O)n2n1CC[C@@H]1C(=NOCc3ccccc3)[C@H]3O[C@H]3[C@@H](O)[C@@H]12`, the composite z-score stood at 0.18. The same measure, in the same setting: the figure for `C[C@@H]1CC[C@H]2C(=O)O[C@@H](Cc3ccccc3)CN2[C@H]1c1ccc(Br)cc1` is -0.0729. `CO[C@H]1COC(=O)[C@@H](C)COC(=O)[C@H](C)NC(=O)CC=C[C@H]1C` showed a composite z-score of 0.0392. The same measure, in the same setting: the figure for `CO[C@H]1COC(=O)CC=C[C@H](C)[C@@H](OC)COC(=O)[C@@H](C)COC(=O)CC=C[C@@H]1C` is -0.545; for `COC(=O)CC=C[C@@H](C)[C@@H](C=NOCC[C@@H]1C=C[C@H](OC(C)=O)[C@@H](COC(C)=O)O1)NS(=O)(=O)c1ccc(C)cc1` it is 0.146; for `CCOC(=O)CCN1C(=O)[C@H]2[C@H]3[C@H](O)[C@H](O)CC(=NNC(=O)OCc4ccccc4)[C@@H]3CC[C@H]2C1=O` it is 0.109.

Consider `CC(C)=CCCC(C)=CCON=C1C[C@@H](O)[C@@H](O)[C@@H]2[C@@H]3C(=O)N(Cc4ccccc4)C(=O)[C@@H]3CC[C@@H]12`, for which the composite z-score came to 0.292. The compound `C[C@@H](ON=C1[C@H]2CCn3c(=O)n(-c4ccccc4)c(=O)n3[C@H]2[C@H](O)[C@@H]2O[C@H]12)c1cn([C@@H]2COC[C@H]2O)nn1` returned a composite z-score of 0.134. Consider `COc1cc(O)c(C(=O)C=Cc2ccc3c(c2)OCO3)c(OC)c1`, for which the composite z-score was found to be 0.0926. `COC(=O)CC=C[C@@H](C)[C@@H](C=NO[C@H](C)c1cn([C@H](CO)Cc2ccccc2)nn1)NS(=O)(=O)c1ccc(C)cc1` showed a composite z-score of -0.0374.

In turn, `COc1ccc(O[C@H]2C=C[C@@H](c3ccccc3)O[C@@H]2COC(=O)CCC(C)=NO[C@@H]2O[C@H](COC(C)=O)[C@@H](OC(C)=O)[C@H](OC(C)=O)[C@H]2OC(C)=O)cc1` gave a composite z-score of 0.0276.

With `CCOC(=O)NN=C1C[C@@H](O)[C@@H](O)[C@@H]2[C@@H]3C(=O)N(Cc4ccc5c(c4)OCO5)C(=O)[C@@H]3CC[C@H]12`, the composite z-score was -0.193. `CCOC(=O)[C@H](CC(C)C)NC(=O)CCC1CC(OC(=O)NCc2cccc3ccccc23)CC2(CCCC(COC(=O)NCCC(C)C)O2)O1` (stereo partly specified) registered a composite z-score of 0.0463. With `CC(C)=CCCC(C)=CCON=C1C[C@@H](O)[C@@H](O)[C@@H]2[C@@H]3C(=O)N(C[C@@H]4CCCO4)C(=O)[C@@H]3CC[C@H]12`, the composite z-score came out at 0.24. `CC=CC1=C(CO)C(=O)[C@@H]2O[C@@H]2C1=O` yielded a composite z-score of 0.189.

As for `CO[C@H]1COC(=O)CCC[C@@H](C)[C@H](OC)COC(=O)[C@@H](C)NC(=O)CC=C[C@@H]1C`, the composite z-score is -0.183. `COc1ccc(O[C@H]2C=C[C@@H](c3ccccc3)O[C@@H]2COC(=O)CCC(C)=NOC[C@@H](O)[C@H]2O[C@@H]3OC(C)(C)O[C@@H]3[C@H]2O)cc1` returned a composite z-score of 0.383. With `O=C(NN=C1C[C@@H](O)[C@@H](O)[C@@H]2[C@@H]3C(=O)N(Cc4ccccc4)C(=O)[C@@H]3CC[C@@H]12)OCc1ccccc1`, the composite z-score was -0.0896. With `CCOC(=O)[C@H](CC(C)C)NC(=O)CCC1CC(OC(=O)NCc2cccc3ccccc23)CC2(CCCC(COC(=O)NCCc3ccc(Cl)cc3)O2)O1` (stereo partly specified), the composite z-score came out at 0.0502.

For the compound `CO[C@@H]1C=CCC(=O)N2CCC[C@H]2C(=O)OC[C@@H](C)C(=O)OC[C@H]1C`, the composite z-score was determined as 0.172. In the case of `CC(C)CON=C1C[C@@H](O)[C@@H](O)[C@@H]2[C@@H]3C(=O)N(C4CCCCC4)C(=O)[C@@H]3CC[C@H]12`, the composite z-score turned out to be 0.298.
